Laboratory results published in PubChem BioAssay (EPA / NIEHS).
Results filed as inconclusive are left out. Activity calls are given as the source filed them. The calls were made as follows, unless noted: active = hit-call score of the fitted dose curve at least 0.9, where 1 is the maximum; inconclusive = response in the unintended direction; inactive = score below 0.9.

Experiments:
PGR (gene 5241) [1] = target: PGR (gene 5241) (UniProt P06401); assay: TOX21_PR_LUC_Followup_Antagonist: Tox21 HEK293 Progesterone Receptor (PR) Antagonism Luciferase Follow-Up Assay (AID 2283938);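 also: curve fitted upward as signal gain over DMSO baseline despite antagonist label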
Sequence of PGR (gene 5241) (P06401 whole entry, looked up): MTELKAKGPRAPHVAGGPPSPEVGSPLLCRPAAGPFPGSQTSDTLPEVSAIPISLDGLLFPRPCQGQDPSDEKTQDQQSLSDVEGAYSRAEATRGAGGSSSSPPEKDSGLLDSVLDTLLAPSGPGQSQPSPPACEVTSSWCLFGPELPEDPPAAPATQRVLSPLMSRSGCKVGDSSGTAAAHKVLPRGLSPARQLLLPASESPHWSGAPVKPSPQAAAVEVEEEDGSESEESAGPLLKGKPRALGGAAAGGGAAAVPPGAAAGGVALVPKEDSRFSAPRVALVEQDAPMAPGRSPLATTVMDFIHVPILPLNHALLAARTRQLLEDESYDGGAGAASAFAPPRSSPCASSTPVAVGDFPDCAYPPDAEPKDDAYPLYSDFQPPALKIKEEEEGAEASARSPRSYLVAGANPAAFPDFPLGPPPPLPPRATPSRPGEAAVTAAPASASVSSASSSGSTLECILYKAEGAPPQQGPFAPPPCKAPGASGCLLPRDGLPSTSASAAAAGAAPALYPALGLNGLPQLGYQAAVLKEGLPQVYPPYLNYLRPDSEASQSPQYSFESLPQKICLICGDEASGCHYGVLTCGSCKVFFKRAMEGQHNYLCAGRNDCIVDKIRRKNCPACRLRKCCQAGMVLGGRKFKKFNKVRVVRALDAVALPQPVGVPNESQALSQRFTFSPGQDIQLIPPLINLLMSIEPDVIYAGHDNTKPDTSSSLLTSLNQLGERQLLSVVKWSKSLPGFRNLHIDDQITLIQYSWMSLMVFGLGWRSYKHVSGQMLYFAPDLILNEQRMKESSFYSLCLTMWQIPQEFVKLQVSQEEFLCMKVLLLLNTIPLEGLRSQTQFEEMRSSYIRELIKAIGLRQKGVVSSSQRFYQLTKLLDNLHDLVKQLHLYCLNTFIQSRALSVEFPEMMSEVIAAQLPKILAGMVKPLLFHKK
How it was run: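 Luminescence from ONE-Glo was measured 30 min after reagent addition, following 16 h exposure of HEK293-PR-A-luc cells (3,000/well, plated 5 h earlier) to DMSO-dissolved compounds at 37C; DMSO served as baseline.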

[2] = TOX21_PR_LUC_Followup_Antagonist_viability: Viability Assessment in the Tox21 HEK293 Progesterone Receptor (PR) Antagonism Luciferase Follow-Up Assay (AID 2283940)
How it was run: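 Cellular ATP, measured with luciferase-coupled CellTiter-Glo, served as the viability endpoint after HEK293-PR-A-luc cells were exposed to test compounds for 16 h at 37C.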

[3] = target: T1, Thyroid hormone receptor alpha (Rattus norvegicus) + Thyroid hormone receptor beta (Rattus norvegicus) (UniProt P18113+P63059); assay: TOX21_TR_LUC_GH3_Agonist_Followup: Tox21 GH3 Thyroid Hormone Receptor Agonism Luciferase Follow-Up Assay (AID 2283939)
T1 sequence (P63059 whole entry, looked up): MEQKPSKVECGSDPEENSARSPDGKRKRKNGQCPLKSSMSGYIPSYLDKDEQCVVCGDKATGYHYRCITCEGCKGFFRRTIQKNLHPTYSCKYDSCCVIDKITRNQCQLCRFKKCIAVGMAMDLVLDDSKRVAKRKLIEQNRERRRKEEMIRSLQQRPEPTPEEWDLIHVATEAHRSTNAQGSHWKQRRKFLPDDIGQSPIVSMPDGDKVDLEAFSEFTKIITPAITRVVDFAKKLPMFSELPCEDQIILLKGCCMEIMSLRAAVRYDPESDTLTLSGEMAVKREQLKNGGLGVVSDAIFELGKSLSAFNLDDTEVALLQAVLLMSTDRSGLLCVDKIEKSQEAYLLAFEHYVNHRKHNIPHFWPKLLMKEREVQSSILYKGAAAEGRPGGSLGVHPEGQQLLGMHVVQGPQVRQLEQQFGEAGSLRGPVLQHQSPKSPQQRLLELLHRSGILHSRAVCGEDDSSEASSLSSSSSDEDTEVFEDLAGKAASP
T1 sequence (P18113 whole entry, looked up): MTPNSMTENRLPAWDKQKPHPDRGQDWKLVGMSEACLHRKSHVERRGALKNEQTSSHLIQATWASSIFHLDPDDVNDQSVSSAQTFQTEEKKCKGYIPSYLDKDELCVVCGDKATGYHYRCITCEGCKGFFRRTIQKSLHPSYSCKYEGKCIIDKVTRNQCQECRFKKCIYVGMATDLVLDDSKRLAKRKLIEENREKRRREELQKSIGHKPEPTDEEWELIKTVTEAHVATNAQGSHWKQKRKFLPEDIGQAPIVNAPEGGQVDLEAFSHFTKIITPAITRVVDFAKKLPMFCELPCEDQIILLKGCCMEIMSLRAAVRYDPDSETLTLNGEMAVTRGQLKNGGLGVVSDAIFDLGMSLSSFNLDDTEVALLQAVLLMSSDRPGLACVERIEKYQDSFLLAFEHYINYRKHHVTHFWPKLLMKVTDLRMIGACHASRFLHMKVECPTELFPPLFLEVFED
How it was run: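 Rat GH3 cells (1,500/well) in serum-free assay medium, treated with 15-point series, 92 uM to 5 nM final, for 24 h at 37C. Luciferase via ONE-Glo luminescence; gain of signal fitted against DMSO, T3 positive control.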

THRA (gene 7067) [4] = target: THRA (gene 7067) (UniProt P10827); assay: TOX21_TRA_COA_Agonist_Followup_ratio: Tox21 Thyroid Hormone Receptor alpha Agonism through Coactivator Recruitment Follow-Up Assay, Ratio (AID 2283948; active = hit-call score of the fitted dose curve at least 0.9, where 1 is the maximum; inactive = score below 0.9)
Sequence of THRA (gene 7067) (P10827 whole entry, looked up, the tested form may be a part): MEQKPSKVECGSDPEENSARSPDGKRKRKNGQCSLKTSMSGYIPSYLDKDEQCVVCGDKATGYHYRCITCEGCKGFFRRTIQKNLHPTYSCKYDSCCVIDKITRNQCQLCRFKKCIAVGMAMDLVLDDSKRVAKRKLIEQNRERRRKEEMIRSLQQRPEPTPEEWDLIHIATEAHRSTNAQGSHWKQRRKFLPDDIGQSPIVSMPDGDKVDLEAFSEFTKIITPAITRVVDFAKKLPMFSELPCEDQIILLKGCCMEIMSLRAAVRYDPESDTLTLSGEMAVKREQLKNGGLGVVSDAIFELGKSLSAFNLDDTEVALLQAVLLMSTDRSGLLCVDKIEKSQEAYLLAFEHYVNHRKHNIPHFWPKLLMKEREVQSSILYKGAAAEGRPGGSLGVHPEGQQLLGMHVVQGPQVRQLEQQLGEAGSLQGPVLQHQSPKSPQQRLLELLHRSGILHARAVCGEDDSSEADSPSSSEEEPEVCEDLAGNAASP
How it was run: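 Cell-free TR-FRET coactivator recruitment: GST-tagged TRα LBD (2.5 nM) with 0.10% BSA was incubated with compound, then fluorescein-SRC-2 peptide (200 nM) and Tb-anti-GST antibody (2 nM) added. 520:495 nm ratio normalized to DMSO (0%) and T3 (100%).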

THRB (gene 7068) [5] = target: THRB (gene 7068) (UniProt P10828); assay: TOX21_TRB_BLA_Agonist_Followup_ratio: Tox21 Thyroid Hormone Receptor beta Agonism Beta-lactamase (BLA) Follow-Up Assay, Ratio (AID 2283954)
Sequence of THRB (gene 7068) (P10828 whole entry, looked up, the tested form may be a part): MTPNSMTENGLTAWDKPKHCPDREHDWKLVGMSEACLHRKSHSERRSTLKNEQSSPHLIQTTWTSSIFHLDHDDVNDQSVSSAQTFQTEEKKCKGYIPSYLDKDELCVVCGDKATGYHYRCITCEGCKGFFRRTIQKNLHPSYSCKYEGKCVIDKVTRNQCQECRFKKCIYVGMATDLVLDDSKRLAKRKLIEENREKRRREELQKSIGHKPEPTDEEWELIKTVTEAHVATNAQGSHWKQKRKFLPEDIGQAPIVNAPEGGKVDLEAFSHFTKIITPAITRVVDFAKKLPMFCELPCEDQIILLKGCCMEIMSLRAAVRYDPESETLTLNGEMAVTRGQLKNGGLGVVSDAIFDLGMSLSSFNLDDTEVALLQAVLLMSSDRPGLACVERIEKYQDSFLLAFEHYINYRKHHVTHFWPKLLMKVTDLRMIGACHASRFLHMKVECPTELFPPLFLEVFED
How it was run: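 Human TRβ LBD–GAL4 DBD fusion in GeneBLAzer UAS-bla HEK293T cells; 11 concentrations in triplicate, 18 h at 37°C/5% CO2, T3 as agonist control. CCF4-AM substrate 2 h at room temperature; 460:530 nm ratio fitted for gain of signal versus DMSO.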

[6] = TOX21_TRB_BLA_Agonist_Followup_viability: Viability Assessment in the Tox21 Thyroid Hormone Receptor beta Agonism Beta-lactamase (BLA) Follow-Up Assay (AID 2283956)
How it was run: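 TRb-bla HEK293T cells (GAL4-DBD/human TRb LBD) in 2% charcoal-stripped FBS medium were exposed 18 h at 37C to 11 concentrations in triplicate. CellTiter-Glo ATP luminescence was read after 30 min at room temperature, with bidirectional fitting against DMSO.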

THRB (gene 7068) [7] = target: THRB (gene 7068) (UniProt P10828); assay: TOX21_TRB_COA_Agonist_Followup_ratio: Tox21 Thyroid Hormone Receptor beta Agonism through Coactivator Recruitment Follow-Up Assay, Ratio (AID 2283963; active = hit-call score of the fitted dose curve at least 0.9, where 1 is the maximum; inactive = score below 0.9)
How it was run: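 GST-TRb LBD 5.0 nM + 0.10% BSA + cpd; add fluorescein-SRC-2 200 nM / Tb anti-GST Ab 2 nM; TR-FRET ex 340, em 520:495; norm DMSO 0%, T3 100%.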

[8] = target: Retinoic acid receptor RXR-alpha (Homo sapiens) (UniProt P19793); assay: TOX21_TR_RXR_BLA_Agonist_Followup_ratio: Tox21 Thyroid Hormone Receptor beta Retinoid X Receptor alpha (RXRa) Agonism Beta-lactamase (BLA) Follow-Up Assay, Ratio (AID 2283968)
Sequence of Retinoic acid receptor RXR-alpha (Homo sapiens) (P19793 whole entry, looked up, the tested form may be a part): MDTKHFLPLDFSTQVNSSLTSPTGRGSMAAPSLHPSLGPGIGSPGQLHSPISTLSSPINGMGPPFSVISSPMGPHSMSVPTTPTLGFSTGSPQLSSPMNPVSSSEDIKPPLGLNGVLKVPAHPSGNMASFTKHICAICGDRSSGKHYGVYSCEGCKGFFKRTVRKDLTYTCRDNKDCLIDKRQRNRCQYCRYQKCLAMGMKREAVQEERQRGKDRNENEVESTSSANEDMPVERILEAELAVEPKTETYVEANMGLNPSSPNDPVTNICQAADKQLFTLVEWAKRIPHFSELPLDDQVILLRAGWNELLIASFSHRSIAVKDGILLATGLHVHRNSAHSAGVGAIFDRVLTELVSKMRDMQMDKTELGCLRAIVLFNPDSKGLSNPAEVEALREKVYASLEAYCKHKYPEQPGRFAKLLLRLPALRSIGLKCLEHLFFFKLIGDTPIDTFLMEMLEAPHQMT
How it was run: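 This follow-up tests whether responses seen in the TR GH3 luciferase agonist screen are specific, using a GAL4-driven beta-lactamase reporter for RXRa in HEK293T cells. Compound exposure lasts 16 h; signal is the cleaved/uncleaved substrate ratio.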

[9] = TOX21_TR_RXR_BLA_Agonist_Followup_viability: Viability Assessment in the Tox21 Thyroid Hormone Receptor beta Retinoid X Receptor alpha (RXRa) Agonism Beta-lactamase (BLA) Follow-Up Assay (AID 2283970)
How it was run: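 In qHTS format, RXRa-bla HEK293T cells (2,500/well) received compound for 16h. ATP content was then measured with CellTiter-Glo, and responses were fitted bidirectionally relative to DMSO controls.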

PGR (gene 5241) [10] = target: PGR (gene 5241) (UniProt P06401); assay: TOX21_PR_LUC_Followup_Agonist: Tox21 HEK293 Progesterone Receptor (PR) Agonism Luciferase Follow-Up Assay (AID 2283937; active = hit-call score of the fitted dose curve at least 0.9, where 1 is the maximum; inactive = score below 0.9)
How it was run: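 Agonist mode: reporter cells carrying PR-A and luciferase are treated 16 h with test compounds at 37C. Luciferase induction is measured by luminescence and fitted upward against DMSO.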

[11] = TOX21_PR_LUC_Followup_Agonist_viability: Viability Assessment in the Tox21 HEK293 Progesterone Receptor (PR) Agonism Luciferase Follow-Up Assay (AID 2283941);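 also: loss of signal means cytotoxicity so actives lower viability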
How it was run: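 Luminescent ATP quantitation (CellTiter-Glo) serves as the read-out; a drop flags cytotoxic compounds. Cells are HEK293-PR-A-luc grown in 10% charcoal-stripped FBS, plated 3,000/well, and exposed to compound for 16 h.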

[12] = CCTE_Harrill_HTTr_Viability_DMEM_6hr: (Pilot) CCTE's 6-hour Cell Viability Assessment for the High-Throughput Transcriptomics (HTTr) Platform, in MCF-7 cells cultured in DMEM + 10% fetal bovine serum, Harrill Lab (AID 2283973; active = hit-call score of the fitted dose curve at least 0.9, where 1 is the maximum; inactive = score below 0.9)
How it was run: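 MCF-7 cells in DMEM + 10% FBS, eight-point dilution series, 6 h exposure. Membrane integrity by propidium iodide exclusion with high-content imaging; bidirectional fit versus DMSO.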

[13] = CCTE_Harrill_HTTr_Viability_DMEM_12hr: (Pilot) CCTE's 12-hour Cell Viability Assessment for the High-Throughput Transcriptomics (HTTr) Platform, in MCF-7 cells cultured in DMEM + 10% fetal bovine serum, Harrill Lab (AID 2283974; active = hit-call score of the fitted dose curve at least 0.9, where 1 is the maximum; inactive = score below 0.9)
How it was run: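 MCF-7 cells in DMEM + 10% FBS exposed 12 h to an eight-point dilution series; membrane integrity scored by propidium iodide exclusion with high-content imaging, bidirectional fitting versus DMSO.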

[14] = CCTE_Harrill_HTTr_Viability_DMEM_24hr: (Pilot) CCTE's 24-hour Cell Viability Assessment for the High-Throughput Transcriptomics (HTTr) Platform, in MCF-7 cells cultured in DMEM + 10% fetal bovine serum, Harrill Lab (AID 2283975; active = hit-call score of the fitted dose curve at least 0.9, where 1 is the maximum; inactive = score below 0.9)
How it was run: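 MCF-7 cells in DMEM with 10% FBS exposed for 24 hours to an eight-point dilution series. Membrane integrity by propidium iodide exclusion with high content imaging; bidirectional fit against DMSO.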

[15] = target: T1, Thyroid hormone receptor alpha (Rattus norvegicus) + Thyroid hormone receptor beta (Rattus norvegicus); assay: TOX21_TR_LUC_GH3_Antagonist_Followup: Tox21 GH3 Thyroid Hormone Receptor Antagonism Luciferase Follow-Up Assay (AID 2283942)
How it was run: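 Confirmatory qHTS, antagonist mode: T3 (1.0 nM final) + test cpd, 15 conc, 92 uM–5nM final, GH3 rat pituitary line, 24 h, 37C. Luc reporter, RLU vs DMSO.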

THRA (gene 7067) [16] = target: THRA (gene 7067) (UniProt P10827); assay: TOX21_TRA_COA_Antagonist_Followup_ratio: Tox21 Thyroid Hormone Receptor alpha Antagonism through Coactivator Recruitment Follow-Up Assay, Ratio (AID 2283953)
How it was run: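 This follow-up to the GH3 luciferase screen checks specificity in a cell-free format. It measures SRC-2 coactivator peptide binding to TRα LBD by TR-FRET and scores loss of ratio signal relative to DMSO.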

THRB (gene 7068) [17] = target: THRB (gene 7068) (UniProt P10828); assay: TOX21_TRB_BLA_Antagonist_Followup_ratio: Tox21 Thyroid Hormone Receptor beta Antagonism Beta-lactamase (BLA) Follow-Up Assay, Ratio (AID 2283958)
How it was run: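 In this antagonist-mode follow-up, a stably integrated GAL4-TRβ LBD fusion drives a UAS-beta-lactamase reporter in HEK293T cells. Loss of ratio signal relative to DMSO after 18 h treatment indicates activity; parallel CellTiter-Glo flags cytotoxicity.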

[18] = TOX21_TRB_BLA_Antagonist_Followup_viability: Viability Assessment in the Tox21 Thyroid Hormone Receptor beta Antagonism Beta-lactamase (BLA) Follow-Up Assay (AID 2283961)
How it was run: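 ATP-based CellTiter-Glo luminescence (30 min, room temperature) run in the same wells as the TRβ-bla readout. Cells: GeneBLAzer HEK293T expressing GAL4-TRβ LBD, exposed 18 h at 37C to compounds at 11 concentrations in triplicate, stripped-serum medium.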

THRB (gene 7068) [19] = target: THRB (gene 7068) (UniProt P10828); assay: TOX21_TRB_COA_Antagonist_Followup_ratio: Tox21 Thyroid Hormone Receptor beta Antagonism through Coactivator Recruitment Follow-Up Assay, Ratio (AID 2283967)
How it was run: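 Test compound was incubated with 5.0 nM GST-TRβ LBD in 0.10% BSA. Then 200 nM fluorescein-SRC-2 peptide and 2 nM terbium anti-GST antibody were added. TR-FRET (520:495 nm) was measured and normalized to DMSO and T3 controls.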

[20] = target: Retinoic acid receptor RXR-alpha (Homo sapiens) (UniProt P19793); assay: TOX21_TR_RXR_BLA_Antagonist_Followup_ratio: Tox21 Thyroid Hormone Receptor beta Retinoid X Receptor alpha (RXRa) Antagonism Beta-lactamase (BLA) Follow-Up Assay, Ratio (AID 2283972)
How it was run: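 After 5 h attachment at 37C, HEK293T RXRa-bla cells (2,500/well, 2% charcoal-stripped FBS, no phenol red) received compounds at 11 concentrations in triplicate for 16 h. Beta-lactamase read as 460:530 nm ratio after 2 h RT substrate loading.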

CCOP(=S)(OCC)Oc1ccc([N+](=O)[O-])cc1
AC50 (PGR (gene 5241) [1]): 4.86 µM (active) | outcome [2]: inactive

C[N+]1(C)CCCCC1
outcome [3]: inactive | outcome (THRA (gene 7067) [4]): inactive | outcome (THRB (gene 7068) [5]): inactive | outcome [6]: inactive | outcome (THRB (gene 7068) [7]): inactive | outcome [8]: inactive | outcome [9]: inactive

CCC(=O)Nc1ccc(Cl)c(Cl)c1
outcome (PGR (gene 5241) [10]): inactive | outcome (PGR (gene 5241) [1]): inactive | outcome [2]: inactive | outcome [11]: inactive

CC(C1CC1)C(O)(Cn1cncn1)c1ccc(Cl)cc1 (stereo not given)
outcome [12]: inactive | outcome [13]: inactive | outcome [14]: inactive

CSC1=N[C@@](C)(c2ccccc2)C(=O)N1Nc1ccccc1
outcome [15]: inactive | outcome (THRA (gene 7067) [16]): inactive | outcome (THRB (gene 7068) [17]): inactive | outcome [18]: inactive | outcome (THRB (gene 7068) [19]): inactive | outcome [20]: inactive

C=C(C)[C@H]1Cc2c(ccc3c2O[C@@H]2COc4cc(OC)c(OC)cc4[C@@H]2C3=O)O1
AC50 [15]: 5.29 µM (active) | AC50 (THRB (gene 7068) [17]): 1.52 µM (active) | AC50 [18]: 6.16 µM (active) | outcome (THRB (gene 7068) [19]): inactive | outcome [20]: inactive | outcome [12]: inactive | outcome [13]: inactive | AC50 [14]: 0.0311 µM (active)

CCNc1nc(Cl)nc(NC(C)(C)C#N)n1
outcome [12]: inactive | outcome [13]: inactive | outcome [14]: inactive

CON=C(C(=O)OC)c1ccccc1CON=C(C)c1cccc(C(F)(F)F)c1
outcome (THRB (gene 7068) [17]): inactive | outcome [18]: inactive | outcome (THRB (gene 7068) [19]): inactive | outcome [20]: inactive | outcome [12]: inactive | outcome [13]: inactive | outcome [14]: inactive
